Measured values taken from PubChem BioAssay AID493194 (Broad Institute, 2011).
Results with a measured potency or affinity are listed apart. Results filed as inconclusive are left out.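 How the source made its calls: active means a valid curve of falling signal whose half-effect concentration is at most ten times the top tested dose; inconclusive means flat curve at 30 to 70% inhibition, or poor fit; inactive means signal rise, flat within 30%, or potency beyond limit.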

What follows are compounds tested against Scavenger receptor class B member 1 (Mus musculus) (UniProt Q61009) (assay: inhibitors of SR-BI mediated HDL lipid uptake, dose response, ldlA[mSR-BI] cells, fluorescence, cherry pick (AID 493194;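 further: CHO cells lacking LDL receptor and overexpressing mouse SR-BI; cellular uptake of fluorescently labeled HDL measured as cell fluorescence; 0% = median of neutral control wells and -100% = median of positive control wells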)). Conditions: CHO ldlA[mSR-BI] DiI-HDL uptake fluorescence, 3 h; series mostly up to 35 µM; activity change, negative = inhibition: at the top concentration.
Scavenger receptor class B member 1 (Mus musculus), sequence (Q61009 whole entry, looked up): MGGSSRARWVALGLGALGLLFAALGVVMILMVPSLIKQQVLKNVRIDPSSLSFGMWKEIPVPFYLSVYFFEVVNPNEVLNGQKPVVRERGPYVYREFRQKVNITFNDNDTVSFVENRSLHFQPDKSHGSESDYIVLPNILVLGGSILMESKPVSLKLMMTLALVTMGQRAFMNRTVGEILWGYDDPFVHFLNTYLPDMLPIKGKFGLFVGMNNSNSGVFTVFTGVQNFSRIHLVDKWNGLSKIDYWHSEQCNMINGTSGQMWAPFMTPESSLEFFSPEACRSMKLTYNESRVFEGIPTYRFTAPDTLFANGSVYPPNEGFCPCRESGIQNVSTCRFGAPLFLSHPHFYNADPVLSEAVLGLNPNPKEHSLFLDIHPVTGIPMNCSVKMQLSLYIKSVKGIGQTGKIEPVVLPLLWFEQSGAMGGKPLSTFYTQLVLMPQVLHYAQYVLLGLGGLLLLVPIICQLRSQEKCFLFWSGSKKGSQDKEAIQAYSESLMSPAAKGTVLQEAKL

Activity change, negative = inhibition, inactive:
COc1ccc(-c2nnn(CC(=O)N(CC(=O)NC3CCCC3)c3cccc(C)c3)n2)cc1OC -20.7%
CC(=O)c1ccc(-c2ccc(C(=O)Nc3nc(-c4ccccn4)cs3)o2)cc1 -23.5%
O=C1[C@@H]2Cc3c([nH]c4ccccc34)C(c3cccc([N+](=O)[O-])c3)N2C(=O)CN1CCCO (stereo partly drawn) -30.1%
c1ccc(COn2c(-c3ccccc3)nc3c2CCc2nonc2-3)cc1 -12.6%
COc1ccc(-c2nc(-c3ccc(O)cc3O)cs2)cc1OC -21.4%
Cc1ccccc1C(=O)NC1CC2CCCC(C1)N2C(=O)Nc1ccccc1 (stereo not drawn) 8.56%
Cc1ccc(-c2nnc(N3CCC(C)CC3)c3ccccc23)cc1C -45.3%
O=C(/C=C/c1ccco1)Nc1cccc(NC(=O)/C=C/c2ccco2)n1 -12.9%
COc1ccc(C2/C=C\CN(S(=O)(=O)c3ccc(C)cc3)CC(=O)N2Cc2cccc(F)c2)cc1 (stereo not drawn) -0.778%
Cc1cc(C)cc(N(CCC#N)C(=O)COC(=O)CCc2c[nH]c3ccccc23)c1 -32.9%
CSc1nccc(-c2sc(SC)c(C#N)c2-c2ccccc2)n1 -17.5%
COc1ccc(C(=O)CSc2nnc(CNC(=O)c3ccc(S(=O)(=O)N(C)C)cc3)o2)cc1 -22.2%
COc1ccccc1CCc1nnc(CCC(=O)N(C)Cc2cccc3cnccc23)o1 -20.7%
COCCNC(=O)c1ccc(CS(=O)(=O)c2cccc(C(F)(F)F)c2)o1 22.7%
CC1CCCCC1NC(=O)C1CCN(C(=O)c2sccc2-n2cccc2)CC1 (stereo not drawn) 6.93%
O=C(NCCn1cc(SCc2ccccc2)c2ccccc21)c1c(F)cccc1F -20%
CC(C)[C@H](NC(=O)c1ccco1)C(=O)OCC(=O)c1ccc2c(c1)NC(=O)CO2 19.2%
O=C(Nc1nc(-c2ccccn2)cs1)c1ccc(-c2ccccc2F)o1 10.7%
O=C(Nc1ccccc1)NC1CC2CCC(C1)N2Cc1nnnn1Cc1ccc2c(c1)OCO2 (stereo not drawn) -1.78%
COC(=O)C1C(=O)c2c([nH]c(C(=O)OC3CCCC3C)c2C)CC1C (stereo not drawn) 10.7%
COc1ccc(-c2cc(C(F)(F)F)nc(SCCC(=O)N3CCN4CCCC4C3)n2)cc1 (stereo not drawn) 0.459%
O=c1cc(N2CCCCC2)c(-c2ccccc2)nn1Cc1cccc(F)c1 60.8%
Clc1ccc(Cn2nnc(-c3ccc(N4CCOCC4)cc3)n2)cc1 28.1%
Cc1cccc(Nc2ccccc2C(=O)OCC(=O)N(C)C2CCS(=O)(=O)C2)c1C (stereo not drawn) -26.6%
Cc1ccc(NS(=O)(=O)c2ccc(C(=O)NNC(=O)c3ccccc3O)cc2)cc1 14.7%
O=C(NCC1CCCO1)c1ccc2c(c1)N(Cc1ccc(F)cc1Cl)C(=O)CS2 (stereo not drawn) 0.105%
COc1ccc(N(CC(=O)NC2CCCC2)C(=O)Cn2nnc(-c3ccc(C)cc3)n2)cc1 0.875%
O=C1NCCOC(=O)[C@H](Cc2ccc(F)cc2)C/C=C\C[C@@H]1CC(=O)N(CCO)Cc1ccccc1 24.5%
COc1ccc(OC)c(CCNC(=O)c2ccc3c(c2)N(Cc2ccccc2)CCS3)c1 62.2%
CCOc1ccc(NC(=O)CN2CCN(CC(=O)Nc3ccc(C(=O)OC)cc3)CC2)cc1 -49.9%
COc1ccccc1-n1cnc2cc(NCc3ccco3)ccc21 -0.766%
N#Cc1ccc(C(=O)N2CCC3CC2c2cc(-c4ccccc4)ccc23)cc1 (stereo not drawn) 16.1%
N#Cc1ccc(CN2CCN(C(=O)c3ccc(S(=O)(=O)NCc4ccco4)cc3)CC2)cc1 -45.4%
Cc1ccsc1-c1nc(-c2ccccc2)c(-c2ccccc2)[nH]1 -8.96%
Cc1cc(C)nc(Nc2n[nH]c(-c3ccc(C(C)(C)C)cc3)n2)n1 -50.8%
CCC(C)c1ccccc1N1CC(C(=O)N2CCN(S(=O)(=O)c3ccccc3Br)CC2)CC1=O (stereo not drawn) -7.79%
CCOC(=O)C1CCCN(S(=O)(=O)NC[C@H]2O[C@@H](n3cnc4c(N)ncnc43)[C@H](O)[C@@H]2O)C1 (stereo partly drawn) -3.82%
Cc1nc2c(cnn2-c2ccccc2Cl)c(=O)n1-c1ccc(N2CCC(C)CC2)cc1 -33.4%
